The text below walks through data of PubChem BioAssay (NCATS).

Structures are written as SMILES. Records with an inconclusive call do not appear. Active and inactive are the calls of the source. Unless noted, the call rests on the fitted dose curve; in most records, active means well fitted curve in the direction sought with a large enough effect; inconclusive means small, poorly fitted or top-dose-only effect, or another doubt; inactive means no such curve, though single readings can be large; an effect the other way counts as inactive or inconclusive.

In assay [1] the target is Cytochrome P450 3A4 (Homo sapiens) (UniProt P08684). The assay can be described thus: qHTS Assay for Inhibitors and Substrates of Cytochrome P450 3A4 (AID 884). Further: nearly all actives have a fitted effect of over 50% in size. Further: potency means the concentration at half of the fitted maximal effect. On activity change, negative = inhibition: on the % scale 0 is the no-effect control and ±100 the full control effect. The essentials: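 Luminescent readout of luciferin produced by CYP3A4 (20 nM) dealkylation of Luciferin-PPXE, 25 uM (its KM). NADPH-driven reaction ran 60 min at RT after 10 min compound preincubation; data scaled to 57 uM ketoconazole as 100% inhibition.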
Sequence of Cytochrome P450 3A4 (Homo sapiens) (P08684 whole entry, looked up): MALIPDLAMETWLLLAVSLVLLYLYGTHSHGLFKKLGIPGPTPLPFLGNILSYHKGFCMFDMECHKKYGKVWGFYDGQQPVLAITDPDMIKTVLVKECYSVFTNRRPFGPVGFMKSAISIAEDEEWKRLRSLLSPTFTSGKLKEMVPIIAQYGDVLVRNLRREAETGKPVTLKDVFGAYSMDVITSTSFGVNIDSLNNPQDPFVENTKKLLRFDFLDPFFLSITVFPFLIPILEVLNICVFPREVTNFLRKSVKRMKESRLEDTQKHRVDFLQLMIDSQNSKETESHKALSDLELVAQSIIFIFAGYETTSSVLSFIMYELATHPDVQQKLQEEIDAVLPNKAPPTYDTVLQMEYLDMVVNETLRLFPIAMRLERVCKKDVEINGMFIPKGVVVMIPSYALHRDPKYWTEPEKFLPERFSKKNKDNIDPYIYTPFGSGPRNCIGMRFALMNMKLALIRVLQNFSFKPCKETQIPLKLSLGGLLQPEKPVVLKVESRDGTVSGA

The target is the same in assay [2]. In words: qHTS Assay for Activators of Cytochrome P450 3A4 (AID 885). Further: nearly all actives have a fitted effect of over 65% in size. The essentials:
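Activators are scored by enhanced luminescence from CYP3A4 conversion of luciferin-PPXE (25uM, equal to KM) to luciferin, after 60 min at RT with an NADPH-regenerating system.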

Assay [3] is described as follows: Confirmation and Secondary Assay for Modulators of Hemoglobin Beta Chain Splicing at IVS2 654 locus (AID 910).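 Further: HeLa cells stably carrying EGFP split by mutant beta-globin IVS2-654 intron; per-well total GFP intensity by laser scanning cytometry after 2-day treatment; % of control where 0% means no effect.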 The procedure, abridged: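 Readout: per-well total peak green fluorescence (488 nm ex, 500–520 nm em) from objects 5–250 µm, reflecting correct splicing of an EGFP-654 reporter. Compounds were applied for 2 days at 37 °C to overnight-plated HeLa EGFP-654 cells; controls were DMSO and 500 nM IVS2-654 PNA.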

Assay [4] in a line: Confirmation and Secondary Assay for Modulators of Hemoglobin Beta Chain Splicing at IVS2 705 locus (AID 930).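 Further: HeLa cells stably expressing the EGFP-705 splicing reporter; % of control where 0% means no effect.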 The essentials: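 HeLa cells stably carrying EGFP interrupted by mutant beta-globin IVS2-705 intron (CMV-driven) were seeded at 500 cells/well, treated next day with compound for 2 days at 37C; corrected splicing restores EGFP, read as total peak GFP intensity per well.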

Assay [5] is described as follows: qHTS Assay for Lipid Storage Modulators (AID 1519; calls by dose curve; on activity change, negative = inhibition: on the % scale 0 is the no-effect control and ±100 the full control effect). To be noted: Drosophila S3 cells, BODIPY lipid droplet/cell ratio, laser cytometry, cells loaded with oleic acid; for activity change, negative = inhibition: at 57.5 µM (top of the series). The essentials:
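Cells seeded at 5,000 per well were treated with compounds over a concentration series and loaded with oleic acid (400 uM, as added). Lipid droplet fluorescence (488 nm excitation, 500-530 nm channel) was read by laser-scanning cytometry and normalized to 20 uM Triacsin C.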

For assay [6], the target named is Ubiquitin carboxyl-terminal hydrolase 1 (Homo sapiens) (UniProt O94782). The assay can be described thus: Inhibitors of USP1/UAF1: Pilot qHTS (AID 504865).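 Further: rhodamine fluorescence freed from ubiquitin-rhodamine substrate followed over time; top concentration of the series differs between compounds; on the % scale 0 is the no-effect control and ±100 the full control effect; nearly all actives have a fitted effect of over 35% in size.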 The procedure, abridged:
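In 50mM HEPES pH 7.8 containing 0.5mM EDTA, 1mM TCEP, 0.1 mg/ml BSA and 0.01% Tween-20, 1nM USP1/UAF1 is exposed to compound for 15 min, then Ub-Rho (150nM final) is added and fluorescence is read over time.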
A general note: Quantitative high-throughput screening tests each substance at several concentrations.

Assay [7] addresses Luciferin 4-monooxygenase (Photinus pyralis) (UniProt P08659). In words: Biochemical firefly luciferase enzyme assay for NPC (AID 624030).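 Further: purified P. pyralis luciferase at 10 nM with luciferin and ATP substrate; 0% = DMSO and -100% = full luciferase inhibition by PTC124 control; nearly all actives have a fitted effect of over 70% in size.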 The procedure, abridged:
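Direct inhibition of firefly luciferase enzyme (10 nM final, 50 mM Tris Acetate) assessed by luminescence within 5 minutes. Percent activity scaled between DMSO and PTC124 positive control, with concentration-effect curves classified by fit quality and response.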

Assay [8] addresses DNA dC->dU-editing enzyme APOBEC-3G (Homo sapiens) (UniProt Q9HC16). The assay can be described thus: qHTS for inhibitors of Vif-A3G interactions: Validation (AID 588379). Further: 0% is about no effect. The essentials: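 Yellow fluorescence (Ex 488, Em 500-530) of Vif-coexpressing HeLa A3G-eYFP cells, scanned by Acumen cytometer, reports blocked A3G degradation. Cells plated at 700/well overnight at 37 deg C before compound addition, then a further overnight compound incubation at 37 deg C.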

Where [9] appears, read: measured here: cell count channel max response.
Where [10] appears, read: measured here: lipid channel max response.

Sequence of Ubiquitin carboxyl-terminal hydrolase 1 (Homo sapiens) (O94782 whole entry, looked up): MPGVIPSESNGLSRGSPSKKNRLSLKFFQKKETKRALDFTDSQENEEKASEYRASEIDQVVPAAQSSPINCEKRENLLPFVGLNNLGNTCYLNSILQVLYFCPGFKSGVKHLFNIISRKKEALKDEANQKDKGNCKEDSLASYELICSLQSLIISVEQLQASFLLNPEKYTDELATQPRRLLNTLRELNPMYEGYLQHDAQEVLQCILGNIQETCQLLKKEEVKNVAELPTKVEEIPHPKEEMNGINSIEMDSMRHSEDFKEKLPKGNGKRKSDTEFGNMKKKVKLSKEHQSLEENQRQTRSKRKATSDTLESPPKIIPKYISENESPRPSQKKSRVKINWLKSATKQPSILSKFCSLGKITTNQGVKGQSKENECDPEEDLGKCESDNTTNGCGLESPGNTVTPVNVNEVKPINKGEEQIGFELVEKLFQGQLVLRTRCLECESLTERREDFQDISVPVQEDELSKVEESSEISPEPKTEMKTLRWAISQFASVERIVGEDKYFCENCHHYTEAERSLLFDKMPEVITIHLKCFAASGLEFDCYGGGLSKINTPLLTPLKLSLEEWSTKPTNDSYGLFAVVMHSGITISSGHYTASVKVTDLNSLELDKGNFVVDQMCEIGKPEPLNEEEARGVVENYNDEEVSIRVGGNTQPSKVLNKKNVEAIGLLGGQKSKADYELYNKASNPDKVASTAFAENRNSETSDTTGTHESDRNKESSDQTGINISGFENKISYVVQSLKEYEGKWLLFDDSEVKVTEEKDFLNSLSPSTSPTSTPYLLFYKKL
Sequence of DNA dC->dU-editing enzyme APOBEC-3G (Homo sapiens) (Q9HC16 whole entry, looked up): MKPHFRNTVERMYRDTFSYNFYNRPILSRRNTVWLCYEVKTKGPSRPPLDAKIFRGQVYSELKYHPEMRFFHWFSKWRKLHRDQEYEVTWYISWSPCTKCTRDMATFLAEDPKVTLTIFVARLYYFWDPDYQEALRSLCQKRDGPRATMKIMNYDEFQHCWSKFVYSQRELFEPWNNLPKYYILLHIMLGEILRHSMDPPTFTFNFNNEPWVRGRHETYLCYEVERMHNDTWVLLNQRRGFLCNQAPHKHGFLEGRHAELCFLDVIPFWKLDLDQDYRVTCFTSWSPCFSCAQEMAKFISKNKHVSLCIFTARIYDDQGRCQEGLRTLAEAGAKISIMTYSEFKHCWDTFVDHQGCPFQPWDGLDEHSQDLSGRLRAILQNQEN
Sequence of Luciferin 4-monooxygenase (Photinus pyralis) (P08659 whole entry, looked up): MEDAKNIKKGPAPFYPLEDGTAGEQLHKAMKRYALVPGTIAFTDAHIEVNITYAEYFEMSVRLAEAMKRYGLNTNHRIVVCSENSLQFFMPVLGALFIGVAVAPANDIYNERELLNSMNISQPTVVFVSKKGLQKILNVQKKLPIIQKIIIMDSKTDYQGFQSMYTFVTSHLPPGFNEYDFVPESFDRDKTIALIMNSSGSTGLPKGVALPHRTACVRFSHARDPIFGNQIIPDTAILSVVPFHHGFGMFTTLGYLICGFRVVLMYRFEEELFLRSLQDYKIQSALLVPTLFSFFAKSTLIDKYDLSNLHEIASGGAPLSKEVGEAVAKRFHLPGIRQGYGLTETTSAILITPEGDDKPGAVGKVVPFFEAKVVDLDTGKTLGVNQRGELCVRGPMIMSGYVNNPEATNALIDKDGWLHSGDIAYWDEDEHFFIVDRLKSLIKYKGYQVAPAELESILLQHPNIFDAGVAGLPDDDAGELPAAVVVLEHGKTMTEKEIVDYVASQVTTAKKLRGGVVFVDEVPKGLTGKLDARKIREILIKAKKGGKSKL

For the compound `CC(=O)OC1C[C@@]2(C)C(c3ccoc3)OC(=O)C3O[C@@]32[C@]2(C)C(OC(C)=O)CC3C(C)(C)C(OC(C)=O)CC(OC(C)=O)[C@@]3(C)C12` (some centres undefined), the Potency in assay [1] was 5.01 µM (active). Moreover, the Potency result in assay [2], in assay [3], in assay [4] and in assay [6] was “inactive” throughout. Moreover, the activity change, negative = inhibition in assay [5] was -11.3% (inactive). The max response in assay [5] (setting [9]) is -1.68%; in assay [5] (setting [10]), -11%.

In the case of `COC(=O)CC1C(C)(C)C(O)C2CC3=C4C=C(OC)OC(c5ccoc5)[C@]4(C)CCC3[C@@]1(C)C2=O` (some centres undefined), the Potency in assay [1] was 10 µM (active). Also, the Potency result in assay [2], in assay [3], in assay [4] and in assay [6] was “inactive” throughout. Moreover, in assay [5], the activity change, negative = inhibition was -1.2% (inactive). For the same compound, the values for the max response in assay [5] (setting [9]) and in assay [5] (setting [10]) were 2.63% and 3.16%, respectively.

Consider `O=C(O)C(O)C(O)C(O)C(O)C(=O)O` (centres undefined), for which the Potency result in assay [1], in assay [3], in assay [4], in assay [6] and in assay [7] was “inactive” each time. The activity change, negative = inhibition in assay [5] was 5% (inactive). The max response in assay [5] (setting [9]) came to 3.45%; in assay [5] (setting [10]) it was 13%.

`COC(=O)CC1C(C)(C)C(=O)C2CC3=C4CC(=O)OC(c5ccoc5)[C@]4(C)CCC3[C@@]1(C)C2=O` (some centres undefined): the Potency in assay [1] was 1.58 µM (active). Besides, the Potency result in assay [2], in assay [3], in assay [4] and in assay [6] was “inactive” each time. For the same compound, the activity change, negative = inhibition in assay [5] is 1.08% (inactive). Further, the max response in assay [5] (setting [9]) was 14.1%; in assay [5] (setting [10]), 18%.

On to `Cc1cc(=O)oc2cc(O[C@@H]3O[C@H](C(=O)O)[C@@H](O)[C@H](O)[C@H]3O)ccc12`, for which the Potency result in assay [1] and in assay [6] was “inactive” each time. The activity change, negative = inhibition in assay [5] is 7.88% (inactive). Besides, the max response in assay [5] (setting [9]) amounted to 8.78%; in assay [5] (setting [10]), 16.3%. Moreover, in assay [8], the outcome was inactive.

As for `O=c1c(-c2ccc(O[C@@H]3O[C@H](CO)[C@@H](O)[C@H](O)[C@H]3O)cc2)coc2cc(O)cc(O)c12`, the Potency result in assay [1] and in assay [6] was “inactive” each time. Moreover, in assay [5], the activity change, negative = inhibition was 7.95% (inactive). Moreover, the max response in assay [5] (setting [9]) is -1.95%; in assay [5] (setting [10]) it was 5.64%. In assay [8], the compound was called inactive.
